Some test systems named below: NCI-H23 lung; NCI-H226 lung; NCI-H322M lung; HOP-62 NSCLC; NCI-H460 lung; HOP-92 NSCLC; NCI-H522 lung; A549/ATCC NSCLC; 786-0 renal; COLO 205 colon; DU-145 prostate; K-562 leukemia; MALME-3M melanoma; MDA-MB-231 breast; RXF 393 renal; SF-268 CNS; SF-295 CNS; SF-539 CNS; UACC-257 melanoma; M14 melanoma.
What all share (experiment): NCI-60 one-dose screen, 48 h (100 = growth as untreated, 0 = no growth, -100 = all killed)
What all share (details): 10 µM unless noted

The panel holds about 83,000 compounds, 20% with a hit somewhere; the sample as a whole holds those more often.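 Note: values are percent growth. 100 is the growth of untreated cells, values between 100 and 0 indicate rising inhibition; between -100 and 0 indicates cell death.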 A number with no mark means an inactive call. Active and inactive are the calls of the source. How the source made its calls: active means growth percent below 10; inactive means the rest.

As to `Cc1c2cnccc2c(C)c2c1c1cc(C3OCCCO3)ccc1n2C`, the growth is -31.9% (active) with NCI-H23 lung; -4.43% (active) in the assay with NCI-H226 lung; -2.25% (active) with NCI-H322M lung; -13% (active) in the assay with HOP-62 NSCLC; 0.184% (active) with NCI-H460 lung; -10.5% (active) with HOP-92 NSCLC. Besides, the growth in the assay on NCI-H522 lung is -41.6% (active); in the assay with A549/ATCC NSCLC, 2.33% (active); in the assay on 786-0 renal it was 11.8%; with COLO 205 colon, -17.6% (active); with DU-145 prostate it was 3.92% (active); in the assay with K-562 leukemia, 3.75% (active). For the same compound, the growth in the assay with MALME-3M melanoma is -62.9% (active); in the assay on MDA-MB-231 breast, -26.1% (active); with RXF 393 renal, -78.9% (active); with SF-268 CNS, 1.29% (active); in the assay with SF-295 CNS, 0.404% (active); in the assay on SF-539 CNS it was -55.1% (active). The growth was -25.8% (active) in the assay with UACC-257 melanoma and -79.8% (active) in the assay on M14 melanoma.
Regarding `COc1ccccc1-n1c(-c2cc(O)ccc2C)cn2c3c(=O)[nH]c(=O)n(C)c3nc12`, the growth in the assay on NCI-H23 lung is 90.6%; with NCI-H226 lung it was 107%; in the assay with NCI-H322M lung it was 36%; with HOP-62 NSCLC, 68.2%; in the assay on NCI-H460 lung it was 91.6%; in the assay with HOP-92 NSCLC, -1.51% (active). In addition, the growth with NCI-H522 lung is 44.5%; in the assay with A549/ATCC NSCLC, 66.3%; in the assay with 786-0 renal, 52.8%; with COLO 205 colon, 84.2%; in the assay with DU-145 prostate, 79.3%; in the assay on K-562 leukemia it was 25.3%. Further, the growth in the assay with MALME-3M melanoma was 89.9%; with MDA-MB-231 breast, 41.2%; with RXF 393 renal, 19.2%; in the assay with SF-268 CNS, 60.3%; in the assay with SF-295 CNS, 89.8%; in the assay on SF-539 CNS it was 72.6%. The values for the growth in the assay with UACC-257 melanoma and in the assay with M14 melanoma were 83.8% and 92.2%, respectively.
As for `O=C1NC(=O)c2c1c1c3ccccc3[nH]c1c1oc3ccc(F)cc3c21`, the growth in the assay on NCI-H23 lung was 61.9%; in the assay on NCI-H226 lung it was 54%; in the assay with NCI-H322M lung it was 50.7%; in the assay with HOP-62 NSCLC, 64.8%; in the assay on NCI-H460 lung, 52.9%; with HOP-92 NSCLC it was 70.1%. Further, the growth is 50.4% with NCI-H522 lung; 86% with A549/ATCC NSCLC; 90.3% in the assay with 786-0 renal; 79.4% in the assay with COLO 205 colon; 77.4% in the assay with DU-145 prostate; 78.4% in the assay on K-562 leukemia. Besides, the growth was 48.6% in the assay on MALME-3M melanoma; 77.9% with MDA-MB-231 breast; 69.1% with RXF 393 renal; 79.5% in the assay on SF-268 CNS; 71% in the assay with SF-295 CNS; 64.3% in the assay on SF-539 CNS. The growth is 95.1% in the assay with UACC-257 melanoma and 45.1% with M14 melanoma.
Regarding `COc1ccc(-c2cn(-c3ccc(Cl)cc3)c(SCC(=O)c3ccc([N+](=O)[O-])cc3)n2)cc1`, the growth in the assay with NCI-H23 lung is 86.9%; in the assay on NCI-H226 lung it was 91.3%; in the assay on NCI-H322M lung, 81.1%; with HOP-62 NSCLC it was 50.4%; in the assay with NCI-H460 lung, 91.5%; with HOP-92 NSCLC, 28%. Moreover, the growth with NCI-H522 lung was 70.7%; in the assay on A549/ATCC NSCLC, 101%; in the assay with 786-0 renal, 52.9%; in the assay with COLO 205 colon, 110%; in the assay on DU-145 prostate, 102%; in the assay on K-562 leukemia it was 102%. For the same compound, the growth with MALME-3M melanoma was 87.9%; in the assay on MDA-MB-231 breast, 80%; in the assay on RXF 393 renal, 54.1%; in the assay on SF-268 CNS it was 73.1%; in the assay on SF-295 CNS, 75.3%; in the assay with SF-539 CNS, 82.5%. In addition, the growth was 99.6% in the assay on UACC-257 melanoma and 92.4% with M14 melanoma.
Turning to `Cn1cc(-c2ccc3cc(-c4ccc(CC(=O)Nc5cc(C(C)(C)C)on5)cc4)cnc3c2)cn1`, the growth was 46.1% in the assay with NCI-H23 lung; 43% with NCI-H226 lung; 16.5% in the assay on NCI-H322M lung; 44.4% with HOP-62 NSCLC; -3.39% (active) with NCI-H460 lung; 50.9% in the assay with HOP-92 NSCLC. Besides, the growth is 17.2% with NCI-H522 lung; 16.5% in the assay on A549/ATCC NSCLC; -92.6% (active) in the assay with 786-0 renal; 35.3% in the assay on COLO 205 colon; 22.1% in the assay with DU-145 prostate; 5.03% (active) in the assay with K-562 leukemia. For the same compound, the growth with MALME-3M melanoma is -15.8% (active); with MDA-MB-231 breast, 11.4%; with RXF 393 renal, -0.246% (active); with SF-268 CNS, 15.7%; in the assay with SF-295 CNS it was 29.7%; in the assay on SF-539 CNS, 20.4%. In addition, the growth is 5.83% (active) with UACC-257 melanoma and 0.0609% (active) in the assay on M14 melanoma.
Consider `C#CC#CC#CC#CC#CC#CC#CC#CC[C@H]1OC[C@H](COC(=O)O[C@@H](C(=O)O[C@H]2C[C@@]3(O)[C@@H](OC(=O)c4ccccc4)[C@@H]4[C@]5(OC(C)=O)CO[C@@H]5C[C@H](O)[C@@]4(C)C(=O)[C@H](OC(C)=O)C(=C2C)C3(C)C)[C@@H](NC(=O)c2ccccc2)c2ccccc2)O1`, for which the growth in the assay with NCI-H23 lung was 45.8%; in the assay on NCI-H226 lung, 54.5%; in the assay on NCI-H322M lung, 53.6%; in the assay with HOP-62 NSCLC, 68.9%; with NCI-H460 lung, 18.8%; with HOP-92 NSCLC it was 57.7%. Also, the growth with NCI-H522 lung was 63.5%; in the assay on A549/ATCC NSCLC it was 49.6%; in the assay on 786-0 renal, 83.5%; in the assay with COLO 205 colon it was 19.3%; in the assay on DU-145 prostate, 45.3%; with K-562 leukemia, 22.2%. For the same compound, the growth is 56.7% with MALME-3M melanoma; 62.5% with MDA-MB-231 breast; 43% with RXF 393 renal; 61.7% in the assay with SF-268 CNS; 44.6% in the assay with SF-295 CNS; 39.8% in the assay on SF-539 CNS. In addition, the growth in the assay with UACC-257 melanoma is 70.9%; in the assay on M14 melanoma it was 27.5%.
With `CCN1C(=O)N(CC)C2C1NN=c1s/c(=C\c3cc4ccccc4[nH]3)c(=O)n12` (stereo not given), the growth was 34.8% in the assay on NCI-H23 lung; 38.6% in the assay on NCI-H226 lung; 50.6% in the assay with NCI-H322M lung; 16.5% in the assay on HOP-62 NSCLC; 0.818% (active) with NCI-H460 lung; -5.71% (active) in the assay on HOP-92 NSCLC. The growth in the assay with NCI-H522 lung is -12.2% (active); with A549/ATCC NSCLC, 0.183% (active); with 786-0 renal, 28.9%; in the assay with COLO 205 colon, -32.5% (active); with DU-145 prostate, 16.4%; with K-562 leukemia, 9.13% (active). For the same compound, the growth in the assay with MALME-3M melanoma is 33.4%; in the assay on MDA-MB-231 breast, 14.7%; in the assay with RXF 393 renal, 47.3%; with SF-268 CNS, 25.6%; in the assay with SF-295 CNS, 18.6%; in the assay with SF-539 CNS, -21.9% (active). Moreover, the growth in the assay on UACC-257 melanoma was 45.5%; with M14 melanoma, 19.8%.
On to `Fc1ccc(COc2ccc(Nc3ncnc4sc5c(c34)CCCC5)cc2)cc1`, for which the growth is 99.4% with NCI-H23 lung; 102% in the assay with NCI-H226 lung; 86.9% in the assay on NCI-H322M lung; 97.2% in the assay with HOP-62 NSCLC; 97.3% with NCI-H460 lung; 88.9% in the assay on HOP-92 NSCLC. The growth with NCI-H522 lung was 73%; in the assay on A549/ATCC NSCLC, 88.4%; in the assay with 786-0 renal it was 94.6%; with COLO 205 colon, 103%; in the assay on DU-145 prostate it was 96.8%; with K-562 leukemia, 103%. Also, the growth in the assay with MALME-3M melanoma is 109%; in the assay on MDA-MB-231 breast, 94.9%; with RXF 393 renal it was 109%; with SF-268 CNS, 89.8%; in the assay on SF-295 CNS it was 89.8%; in the assay with SF-539 CNS, 103%. The growth with UACC-257 melanoma is 106%; with M14 melanoma it was 104%.

Source of the values: PubChem BioAssay (NCI).
